Counter-ions that a name gives are not always drawn. Unmarked numbers belong to inactive results.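 Rule for the calls: active = AUC significantly below DMSO controls by Student t-fit with adjusted P under 0.01; inactive = not significantly reduced.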
Each compound was assayed on Haemophilus parainfluenzae (assay: growth AUC normalised to DMSO control (fraction of control); higher = less growth inhibition, active = hit call of the paper). Details: 20 µM.
In short: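 Pathogens passaged twice anaerobically were inoculated at a starting OD578 of 0.01 into pre-reduced mGAM plates with drug at 20 μM and 1% DMSO, sealed with breathable membranes. Haemophilus parainfluenzae medium was supplemented with hemin and NAD. OD578 was read hourly for 24 h, with three biological replicates. Growth-curve AUC was computed by the trapezoidal rule up to the exponential-to-stationary transition and normalised to DMSO controls on the same plate.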

In order of rising “growth AUC normalised to DMSO control” value:
1. Cc1cn[nH]c1 [Fomepizole]  0.954
2. NC(=O)c1cnccn1 [Pyrazinamide]  0.979
3. CCN(CC)C(=S)SSC(=S)N(CC)CC [Disulfiram]  0.979
4. CC(C)[C@H](N)C(=O)OCCOCn1cnc2c(=O)nc(N)[nH]c21 [Valacyclovir hydrochloride]  0.99
5. c1ccc(C2CN3CCSC3=N2)cc1 (configuration not stated) [Tetramisole hydrochloride]  0.997
6. N=C(N=C(N)N)N1CCOCC1 [Moroxidine hydrochloride]  1
7. CC(=O)OCC(=O)[C@@]1(O)CC[C@H]2[C@@H]3CCC4=CC(=O)CC[C@]4(C)[C@@]3(F)[C@@H](O)C[C@@]21C [Fludrocortisone acetate]  1.02
8. CCOC(=O)[N-]c1c[n+](N2CCOCC2)no1 [Molsidomine]  1.03
9. CCN1CCCC(OC(=O)C(c2ccccc2)c2ccccc2)C1 (configuration not stated) [Piperidolate hydrochloride]  1.05
10. C[C@H](CS)C(=O)N1CCC[C@H]1C(=O)O [Captopril]  1.05

`C=CC1=C(C(=O)O)N2C(=O)[C@@H](NC(=O)/C(=N\OCC(=O)O)c3csc(N)n3)[C@H]2SC1` [Cefixime] was tested, and the “growth AUC normalised to DMSO control” value was 0.0416 (active).
`CCOC(=O)OC(C)OC(=O)[C@@H]1N2C(=O)[C@@H](NC(=O)[C@H](N)c3ccccc3)[C@H]2SC1(C)C` (some centres not stated) [Bacampicillin hydrochloride] was tested, and the “growth AUC normalised to DMSO control” value was 0.0618 (active).

From the supplement of paper PMC12350171
